The sample as a whole holds a higher share of hits than the screen did.
HIV RNase H inh-1 = blocks HIV-1 RNase H cleavage of RNA/DNA duplex. P04585. RT-RNase H RNA/DNA duplex cleavage, fluorescence. 1.9% of 65,000 active. inhibition, % at 10 µM; in the data active = inhibition above about 50%
RmlCD inh mix = mixture blocks RmlC and RmlD coupled enzyme activity; RmlC/RmlD coupled enzyme inhibition, 384-well mixture HTS; inhibition, % at 5.5 µM; 0.39% of 110,000 active; in the data active = inhibition above about 30%, passing the limit was not always enough; inconclusive = no clear call, values can overlap the other calls
HIV RNase H inh-2 = confirmation of HIV-1 reverse transcriptase RNase H inhibitors | Recombinant RT RNase H, fluorescent RNA/DNA duplex cleavage | inhibition, % at 10 µM | shares compounds with HIV RNase H inh-1 | 39% of 1,000 active; in the data active = inhibition above about 48%; inconclusive = no clear call, values can overlap the other calls
The depositor's hits bear a star; ? = inconclusive; nt = not tested or not shown.

SMILES | HIV RNase H inh-1 | RmlCD inh mix | HIV RNase H inh-2
CNc1sc(C(=O)c2cccs2)c(N)c1-c1nc2ccccc2s1 | 75* | nt | 38
CCCSc1nc(C)c(-c2csc(C(C#N)=C3CCCC3)n2)cc1C#N | 58* | 21 | 4
COc1ccc(OC)c(NC(=O)c2cc(-c3cc(Cl)ccc3O)n[nH]2)c1 | 24 | 4 | nt
O=C(O)c1cc(S(=O)(=O)Nc2ccc3oc(=O)sc3c2)ccc1O | 82* | 5 | 64*
CC(=Nc1ccccc1)Nc1ccccc1 | 25 | 2 | nt
COc1ccc(N2C(=O)C(Cl)=C(N3CCCC3)C2=O)cc1 | 52* | -8 | -4
CCOC(=O)c1cnn(-c2nc(C)nc3sc4c(c23)CCC4)c1N | -7 | nt | nt
COc1ccccc1Oc1c(C)oc2c(CN3CCN(CCO)CC3)c(O)ccc2c1=O | -2 | nt | nt
CCOc1ccc(C2=Nn3c(nnc3-c3ccccc3OC)SC2)cc1 | 3 | -10 | nt
c1ccc(OCc2nn3c(Cn4cnc5ccccc54)nnc3s2)cc1 | 38 | 8 | nt
NC(=O)C1(N2CCCCC2)CCN(C(=O)NC2CCCCC2)CC1 | -23 | -10 | nt
O=C(CSc1nnc(COc2ccc3c(c2)CCCC3)o1)Nc1ccc(F)cc1 | 59* | 5 | nt
Cc1cc(C(F)(F)F)nc(SCC(=O)NC2=NC(=O)C(C)S2)n1 (stereo unspecified) | 60* | nt | ?
Cc1cc(NC(=O)Cc2cccs2)no1 | 74* | nt | 37
COc1cccc(C2c3c(oc4cc(C)c(C)cc4c3=O)C(=O)N2CCCN(C)C)c1 (stereo unspecified) | 9 | -5 | nt
Cc1ccc(N(CC(N)=O)C2SC(=O)N(Cc3ccccc3)C2=O)cc1 (stereo unspecified) | 63* | -11 | 41
O=C(NCCCN1CCN(c2cccc(Cl)c2)CC1)C1CCC(=O)N1Cc1ccccc1Cl (stereo unspecified) | 4 | nt | nt
Cc1cccc2sc(NC(=O)C3CCCO3)nc12 (stereo unspecified) | -15 | 8 | nt
O=C1CCCc2nc(N3CCc4ccccc43)ncc21 | 3 | -10 | nt
Cc1ccccc1NC(=O)c1nc[nH]c1C(=O)NCc1ccccc1 | -20 | -40 | nt
COc1ccc(OC)c(C2C(C(=O)O)c3ccccc3C(=O)N2C)c1 (stereo unspecified) | 65* | 5 | 40
CCOC(=O)N(c1ccccc1)P1(=S)OCCO1 | 88* | 10 | 57*
CCOC(=O)c1c(NC(=O)c2ccc(Cl)s2)sc(C)c1C | 20 | -107 | nt
CC(=O)c1c(C)[nH]c(C(=O)CSc2nnc(-c3ccccc3)o2)c1C | nt | -7 | nt
COc1ccc2[nH]cc(CCN=C3SCC(=O)N3C)c2c1 | 79* | -9 | 24
SMILES | HIV RNase H inh-1 | RmlCD inh mix | HIV RNase H inh-2
COc1cc(C(=O)Nc2cc(-c3nc4cc(C)ccc4o3)ccc2C)cc(OC)c1OC | 8 | nt | nt
CC(C)Cn1c(SCc2nc3ccccc3c(=O)[nH]2)nc2ccccc2c1=O | nt | 10 | nt
CCOc1cccc2cc(-c3csc(NC(=O)CCC(=O)N4CCN(C)CC4)n3)c(=O)oc12 | -2 | nt | nt
CC(C)Cn1c(N)c(C(=O)COC(=O)c2cc(-c3ccco3)nc3ccccc23)c(=O)n(C)c1=O | 86* | nt | ?
COc1ccc(CCN(C)CCCC(C#N)(c2ccc(OC)c(OC)c2)C(C)C)cc1OC (stereo unspecified) | -10 | nt | nt
CCCCCC(=O)N(O)C1CC(=O)N(c2ccccc2)C1=O (stereo unspecified) | 16 | 6 | nt
Clc1cccc(CSC2=NCCCN2)c1 | nt | -10 | nt
Cc1ccccc1OCC(O)Cn1c(NCc2ccccc2)nc2c1c(=O)[nH]c(=O)n2C (stereo unspecified) | nt | 6 | nt
O=c1[nH]c(=O)n(Cc2ccco2)c2c1C(C(F)(F)F)(C(F)(F)F)N=C(C1CCCCC1)N2 | 70* | 9 | 29
COc1ccc(-c2ccc3oc(-c4ccc(OC)cc4)c(C#CCCO)c3c2)cc1 | nt | -182 | nt
Cc1ccc(NCN2C(=O)C3C4C=CC(C4)C3C2=O)cc1 (stereo unspecified) | -11 | 9 | nt
O=C(NCCc1c[nH]c2ccccc12)C(F)(F)F | nt | 3 | nt
CN1C(=O)CC(C(=O)O)SC1=Nc1cccc(C(F)(F)F)c1 (stereo unspecified) | -6 | 6 | nt
COC(=O)c1nn(-c2ccc(Cl)cc2)c(=O)cc1Sc1ccccn1 | nt | -9 | nt
CCOC(=O)c1cc(OC(=O)c2ccccc2)n(-c2ccccc2)n1 | nt | -32 | nt
CC[C@@H](C)C(N)c1cn([C@@H](CCC(=O)O)C(=O)N2CCNCC2)nn1 (stereo partly specified) | nt | -9 | nt
COc1ccccc1OCCn1c(C(C)O)nc2ccccc21 (stereo unspecified) | 65* | -16 | 42
Cc1c(NS(=O)(=O)c2ccccc2)cc(Cl)c(O)c1C | 74* | -5 | 33
COc1ccc(S(=O)(=O)Nc2ccc(S(=O)(=O)Nc3nc(C)cc(C)n3)cc2)cc1OC | -2 | 33 | nt
